LEDGF integ inh: blockers of LEDGF/p75-dependent integrase strand transfer – biochemical, TR-FRET, high throughput, primary screen; inhibition, % at 3.7 µM; HIV-1 integrase (with human LEDGF/p75); hit rate 0.64% among 370,000; TR-FRET IN-LEDGF/p75 DNA integration, Eu/Cy5;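 active means inhibition above the screen-wide mean plus 3 SD, cut at about 13% in these data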;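 further: signal is the Cy5 over europium emission ratio at 671 and 618 nm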
Neddyl block: inhibitors of cullin neddylation, primary screen, biochemical, TR-FRET, uHTS, NAE and Ubc12. hit rate 0.58% among 360,000. AID 651699, 2012. NEDD8-conjugating enzyme Ubc12 (Homo sapiens) + NEDD8-activating enzyme E1 regulatory …. calls only at 25 µM; in the data active means inhibition above about 36%
Rin1-Abl PPI inh: inhibitors of Rin1-Abl protein binding, primary screen, biochemical, TR-FRET | Tyrosine-protein kinase ABL1 (Homo sapiens) + Ras and Rab interactor 1 (Homo sapiens), … | hit rate 0.4% among 360,000 | inhibition, % at 7.35 µM; in the data active means inhibition above about 5%, passing the limit was not always enough
KLK7 zymogen act: proKLK7 zymogen activators, primary screen, biochemical, fluorescence intensity | purified proKLK7, EDANS-DABCYL substrate fluorescence; 100% is mature enzyme control, 0% vehicle | activation, % at 7 µM | hit rate 0.9% among 370,000 | AID 652039, 2013;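 active means activation above the mean of all tested compounds plus 3 SD, computed per campaign excluding outliers beyond control limits, cut at about 13% in these data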
MBD2 inh: inhibitors of MBD2 binding to methylated DNA, primary screen, biochemical, TR-FRET, DNA-binding domain, human; Methyl-CpG-binding domain protein 2 (Homo sapiens), Q9UBB5; MBD2 binding to methylated oligonucleotide; inhibition, % at 4.4 µM; hit rate 0.31% among 370,000; AID 686964, 2013; in the data active means inhibition above about 13%
UHRF1 MBD2 ctr: UHRF1 methylated DNA binding inhibitors, primary screen, counter-screen for MBD2 inhibitor project, biochemical, TR-FRET, human UHRF1, single concentration. UHRF1 binding to methylated oligo. E3 ubiquitin-protein ligase UHRF1 (Homo sapiens), Q96T88. hit rate 0.75% among 370,000. inhibition, % at 4.4 µM; in the data active means inhibition above about 21%;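 further: UHRF1 SRA domain binding a hemimethylated CpG hairpin DNA probe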
Of the large screens only hits and unclear results are named; the others gave an inactive call; ! = not active in a repeat. An excerpt weighted towards active compounds, which were near 3.1% of everything screened.

CCn1cc(CCC(=O)Nc2ccc(Oc3cccnc3)cc2)c2ccccc21	none (no result: Neddyl block, Rin1-Abl PPI inh)
COc1ccc(OC)c(-c2c3cc(O)c(=O)cc-3oc3cc(O)c(O)cc23)c1	Rin1-Abl PPI inh 55 (no result: LEDGF integ inh, KLK7 zymogen act, MBD2 inh, UHRF1 MBD2 ctr)
COc1cccc(CN2CC(C(=O)N(C)Cc3nc4ccc(F)cc4[nH]3)CCC2=O)c1 (stereo not drawn)	UHRF1 MBD2 ctr 25
S=c1[nH]nc(-c2cc(-c3ccccc3)n[nH]2)n1/N=C/c1cccc(Cl)c1	Neddyl block active
COc1ccc2ccc3c(c2c1)N=CC1(O3)N(C)c2ccccc2C1(C)C (stereo not drawn)	Neddyl block active (no result: LEDGF integ inh, KLK7 zymogen act, MBD2 inh, UHRF1 MBD2 ctr)
COc1cc(/C=C2/C(=O)N(c3ccc(Br)cc3)N=C2C)cc(OC)c1OC	Rin1-Abl PPI inh 15 (no result: LEDGF integ inh, KLK7 zymogen act, MBD2 inh, UHRF1 MBD2 ctr)
C/C(=N/NC(=O)CSc1nc2ccccc2n1C)c1ccco1	UHRF1 MBD2 ctr 83
O=C(CNC(=O)c1ccc(Cl)cc1)OCc1nc2ccccc2s1	UHRF1 MBD2 ctr 25
COc1ccc(-c2ccc(C(=O)NCC(C)C)c3occc23)c(C)c1	UHRF1 MBD2 ctr 49 (not shown: Neddyl block)
CC(C)=CCC/C(C)=C/CNCC(=O)N1c2ccccc2[C@]2(c3ccccc3)C[C@@H]3C(=O)N(C/C=C(\C)CCC=C(C)C)CC(=O)N3[C@H]12	none (no result: Neddyl block, Rin1-Abl PPI inh)
Cc1ccccc1C(=O)N1CCN(c2ccc(N3CCOCC3)nn2)CC1	Neddyl block active
COc1ccc(OCCCC(=O)OC(C)C(=O)Nc2ccc(NC(C)=O)cc2)cc1 (stereo not drawn)	none
Cc1cccn2c(=O)c(/C=N/O)c(NCc3ccccc3)nc12	Neddyl block active
Cc1cnc(C(=O)N2CCc3c([nH]c4ccccc34)C2c2ccc(F)cc2)cn1 (stereo not drawn)	UHRF1 MBD2 ctr 21
COc1ccc(OCCN2C(=O)c3ccccc3C2=O)cc1	none
COc1ccccc1-c1cc(C(F)(F)F)nc(NCc2ccco2)n1	none
CN1CCN(CCCCOc2ccc(F)cc2)CC1	UHRF1 MBD2 ctr 22
Cc1ccc(NC(=O)NC(=O)N(C(C)C)S(C)(=O)=O)nc1	Neddyl block active
O=C1CCC(C(=O)N2CCCCO2)CN1Cc1ccc(Cl)cc1 (stereo not drawn)	none
COc1ccc(C(=O)NC(C)c2nnc(SCC(=O)NC3CCCC3)n2C)cc1 (stereo not drawn)	none
Cc1ccc(S(=O)(=O)N2CCCCC2)cc1NC(=O)CSc1nc(N)cc(=O)[nH]1	none
O=C1CC(c2ccccc2Cl)=NN(c2ncnc3ccccc23)C1=O	none
COCCn1nnnc1C(C(C)C)N(Cc1ccccc1)Cc1cc2cc(OC)ccc2[nH]c1=O (stereo not drawn)	none (not shown: Neddyl block)
COc1cc(CCC(=O)Nc2ccc(C)c(S(=O)(=O)N(C)C)c2)cc(OC)c1OC	UHRF1 MBD2 ctr 21
O=C(O)c1cc(N/N=C/c2ccc(N3CCOCC3)s2)ccc1Cl	LEDGF integ inh 68, MBD2 inh 43, UHRF1 MBD2 ctr 93
COc1ccc(CCC(=O)Nc2cccc(S(=O)(=O)N3CCCCCC3)c2)cc1	none
CCCCn1c(N)c(N(CC(C)C)C(=O)Cc2ccc3c(c2)OCCO3)c(=O)[nH]c1=O	none
CCCN1CN=C(NS(=O)(=O)c2ccc(C)cc2)NC1	none
CCOc1cc(N2CCOCC2)c(OCC)cc1NC(=O)CN1C(=O)NC2(CCCCC2)C1=O	none
CCOc1ccccc1-c1c2cc(O)c(=O)cc-2oc2cc(O)c(O)cc12	Rin1-Abl PPI inh 54 (no result: LEDGF integ inh, KLK7 zymogen act, MBD2 inh, UHRF1 MBD2 ctr)
CC(C)(C)c1ccc(OCCCN2CCCC2)cc1	UHRF1 MBD2 ctr 24
N#C/C(=C\c1ccccc1[N+](=O)[O-])C(=O)NCc1ccccc1	UHRF1 MBD2 ctr 25
COc1ccc(OC)c(/C=C/C(=O)OCC(=O)NC2CCCCCCC2)c1	Neddyl block active
CC(C)n1ncc2c(C(=O)NCCc3ccc(F)cc3)cc(C3CC3)nc21	Neddyl block active
CC(=O)Nc1ccc2nc3c(=O)n(C)c(=O)n(C)c3nc2c1	Neddyl block active
CCc1ccc2[nH]c3nc(N/N=C/c4cccc(O)c4)nnc3c2c1	UHRF1 MBD2 ctr 43
COc1ccc2cc(C(=O)C3CCCN(C(=O)c4cnccn4)C3)ccc2c1 (stereo not drawn)	none (not shown: Neddyl block)
COc1ccc(-n2nc3c(c2NC(=O)COc2ccccc2F)CS(=O)(=O)C3)cc1	none
CC(C)Cn1c(N)c(C(=O)COC(=O)C2Cc3ccccc3CN2S(C)(=O)=O)c(=O)n(C)c1=O (stereo not drawn)	none
COC(=O)c1cnc(N)s1	UHRF1 MBD2 ctr 23
CC1=CC(C)(C)NC(=S)N1c1ccc(C)c(C)c1	none
CC(C)n1cc(/C=N/Nc2ccc(C(=O)O)cc2)c2ccccc21	Neddyl block active
COCCCNC(=O)/C(C#N)=C/c1c(N2CCN(C)CC2)nc2c(C)cccn2c1=O	UHRF1 MBD2 ctr 52 (not shown: Neddyl block)
N#C/C(=C\c1cn(Cc2ccc(C#N)cc2)c2ccccc12)C(=O)NCc1cccs1	Neddyl block active
O=C(/C=C\c1ccco1)Oc1cccc2cccnc12	none
COCC(C)n1c(C)cc(C(=O)CN2c3cccc4cccc(c34)S2(=O)=O)c1C (stereo not drawn)	none
COc1ccc2c(c1)c(=O)oc1cc(OCC(=O)NC3CCCCC3)ccc12	UHRF1 MBD2 ctr 25 (not shown: Neddyl block)
O=C(CSc1cccc2cccnc12)OCC(=O)c1ccccc1	KLK7 zymogen act 73
COC(=O)C1=NNC2C(=O)N(C3CCCCC3)C(=O)C12 (stereo not drawn)	UHRF1 MBD2 ctr 26
Cc1nnc(-n2cnc3ccccc32)c2ccccc12	UHRF1 MBD2 ctr 21
CCOc1ccc(-n2c(C)cc(/C=N/Nc3nc(C)cc(=O)[nH]3)c2C)cc1	none
CCOC(=O)N(C)[C@H]1C[C@H]2c3[nH]c4c(-c5ccc6c(c5)OCO6)cccc4c3CCN2C(=O)[C@H]1[C@H](C)O	none (no result: Neddyl block, Rin1-Abl PPI inh)
Cc1ccccc1C(=O)N1CCN(c2nc(N3CCOCC3)nc(N3CCOCC3)n2)CC1	none
CC1(C(=O)NCC2CC2)Cc2c(-c3ccc4c(c3)OCO4)ccnc2O1 (stereo not drawn)	none (not shown: Neddyl block)
Cc1c(NC(=O)/C(C#N)=C/c2ccc(-c3ccc(Cl)cc3)o2)c(=O)n(-c2ccccc2)n1C	UHRF1 MBD2 ctr 22
O=C1c2ccccc2C(=O)N1Cc1cnc(N2CCN(c3ccccc3)CC2)s1	none
O=C1/C(=C/c2cccc([N+](=O)[O-])c2)Oc2cc(O)ccc21	none
CCCn1c(=O)c2c(ncn2C)n(CCC)c1=O	none
N#C/C(=C\c1cn(CCOc2ccccc2F)c2ccccc12)C(=O)NCc1cccs1	none
